Measurements: PubChem BioAssay AID1347416 (National Center for Advancing Translational Sciences (NCATS), 2020)
In all, about 4,100 compounds went through this assay and about 1,600 (39%) were called active. Not shown: some 25% with an inconclusive outcome. The list shows a part of the results. Unmarked numbers belong to inactive results. Calls come from the whole dose curve; as a rule, active = well fitted inhibition curve with a large enough effect; inconclusive = small, poorly fitted or top-dose-only effect; inactive = no such curve, though single readings can be large or run the other way.

Experiment: qHTS Validation assay for Inhibitors of Plasmodium falciparum Dd2 growth in vitro; note: nearly all actives have a fitted effect of over 70% in size
Conditions: P. falciparum Dd2 in RBCs, SYBR Green growth, 72 h; series mostly up to 28.7 µM; activity change, negative = inhibition: at the top concentration
How it was run: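 P. falciparum Dd2-infected red blood cells (2.5% hematocrit, 0.3% parasitemia) grown 72 h at 37 °C under 5% O2 with compounds in a titration, 29 uM to 0.5 nM final. Growth read as SYBR Green-1 fluorescence after ~16 h lysis; artesunate 300 nM as positive control.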
% is set by controls: 0 for no effect and ±100 for the full control effect; potency is the fitted concentration of half-maximal effect.

Structure (SMILES)	Potency	activity change, negative = inhibition
COc1cc(C2Nc3ccc4ccccc4c3C3=C2C(=O)CC(C)(C)C3)ccc1OC(C)C(=O)O (configuration not stated)	6.68 µM (active)	
CC(C)CCN1CCn2c(nn(-c3ccc([N+](=O)[O-])cc3)c2=O)C1	17.2 µM (active)	
CCCCOc1ccc(C(=O)N/C(=C\c2cccc([N+](=O)[O-])c2)C(=O)OC(C)C)cc1	2.11 µM (active)	
O=C(CN1CCN(S(=O)(=O)c2cccs2)CC1)NCC1CCCCC1		7.52%
COc1ccc(C2=C(C(C)=O)Sc3nnc(-c4ccc(Cl)cc4)n3N2C(C)=O)cc1OC	3.76 µM (active)	
CCNc1nc(NC(C)(C)C)nc(N2CCCC2)n1	2.37 µM (active)	
Cc1cccc(N2CCN(c3nc4ccccc4c4nnc(C)n34)CC2)c1C	5.31 µM (active)	
CCOc1ccc(NS(=O)(=O)c2csc(C(N)=O)c2)cc1	7.5 µM (active)	
CC1C(=O)C(C)C(c2cc(Cl)ccc2O)NC1c1cc(Cl)ccc1O (configuration not stated)	6.68 µM (active)	
COc1ccc(-c2noc([C@@H]3C[C@H](NS(=O)(=O)c4ccc(OC)cc4)CN3C)n2)cc1		-24.1%
COc1cc(Cl)c(NC2=CC(=O)C(=O)c3ccccc32)c(OC)c1	1.68 µM (active)	
CN1C[C@@H](NC(=O)COc2ccccc2)C[C@H]1c1nc(-c2ccc3c(c2)OCO3)no1		21.1% [at 43.1 µM]
O=C1NC(=NC2CCCC2)C2(CCN(Cc3ccsc3)C2)N1c1cccnc1 (configuration not stated)		-11.2%
O=C(NCCN1CCCC1)C1CN(S(=O)(=O)c2cccs2)CC12CCCCC2 (configuration not stated)	13.3 µM (active)	
Cc1ccc(-c2cc3c(=O)n(CCNC(=O)c4ccc[nH]c4=O)ccn3n2)cc1C		-19.5%
CC(C)(C)c1ccc(-c2cc(C[C@H]3CNCC[C@H]3CC(=O)N3CCN(c4ccccn4)CC3)no2)cc1	15 µM (active)	
CC(=O)Nc1ccc(NC2=Nc3ccccc3N3C2=Nc2c(c(C)nn2-c2ccccc2)C3c2ccccc2)cc1 (configuration not stated)	6.68 µM (active)	
Cc1onc(-c2ccc(Cl)cc2)c1-c1ccnn1S(=O)(=O)c1cccc(C(F)(F)F)c1	4.73 µM (active)	
Cc1ccc(Oc2nc3c(c(=O)n(Cc4ccccc4)c(=O)n3C)n2C)cc1C		42.4%
CC1CCCN(Cc2c(O)ccc3c(=O)c(-c4ccc(Cl)cc4)c(C(F)(F)F)oc23)C1 (configuration not stated)	0.842 µM (active)	
O=C1CC(c2ccccc2)N(C(=O)CNC(=O)c2ccc3[nH]ccc3c2)CCCCCN1 (configuration not stated)	15 µM (active)	
Cc1ccc(NC(=O)c2c(NC(=O)c3ccco3)sc3c2CCC(C(C)(C)C)C3)c(C)c1 (configuration not stated)		11.1%
CCOCc1cc(CN2CCN(c3ccccc3OC)CC2)c(O)c2ncccc12	5.96 µM (active)	

Structure (SMILES)	Potency	activity change, negative = inhibition
Cc1cccnc1CNC[C@H]1O[C@@H]2C[C@@H](CC(=O)N3CCOCC3)O[C@@H]2[C@@H]1O		0% [at 43.1 µM]
Cc1ccc(/C=N/Nc2cc(C)nc(NCc3ccccc3)n2)cc1	5.31 µM (active)	
O=C(NCCCN1CCCC1)c1ccc2c(c1)N(S(=O)(=O)c1ccccc1F)CC2	9.44 µM (active)	
O=C(c1cnc2n1CCN(CCc1ccccc1)CC2)N1CCC(c2ccccc2)CC1		-14.7% [at 43.1 µM]
CCCc1noc(-c2cn(C3CCN(C(=O)c4ccc(OC)cc4C)CC3)nn2)n1		-20.5%
CCOC(=O)c1cccc(NC(=O)C2=C(C)C(=O)OC23CCCCC3)c1		1.2%
O=c1c(NCCc2ccccc2)c(-c2ccccc2)c1=O		-27.2%
COc1ccc(-n2nc(C)c([C@@H]3C=C[C@@H](NCc4ccc(F)cc4)C3)c2C)cc1	1.37 µM (active)	
CCN(CC)CCN1C(=O)c2ccccc2NC1c1ccc(C)cc1 (configuration not stated)	2.99 µM (active)	
O=C(c1ccccc1F)N1CCCCCC1c1nnc(-c2ccccc2)o1 (configuration not stated)		-13.5%
COc1ccccc1N1CCN(C(=O)c2ccc3c(=O)n(Cc4ccc5c(c4)OCO5)c(=O)[nH]c3c2)CC1	2.99 µM (active)	
O=C(NCCN1CCCCC1)c1ccc(-c2nnc3ccc(NC(=O)C4CCC4)cn23)cc1	13.3 µM (active)	
CCc1nn2cc(C(=O)c3cc(C)ccc3O)cnc2c1-c1ccc(F)cc1	9.44 µM (active)	
COc1ccccc1CNS(=O)(=O)c1ccc2c(c1)CC(=O)N2C		-10.4%
COc1ccc2c(c1)C1(Nc3ccccc3-c3nc4ccccc4n31)C(=O)N2 (configuration not stated)	0.596 µM (active)	
Cc1ccc(C(=O)N2CCCCCCNC(=O)[C@@H]3CCC[C@@H]32)s1		10.4%
COc1ccc(/C=C\c2onc(C)c2S(=O)(=O)N2CCC(C(=O)Nc3ccc(C)cc3C)CC2)cc1	0.842 µM (active)	
COc1ccc2c(c1)OC(C)(C)C(c1ccccc1)C2c1ccc(OCCN2CCCC2)cc1 (configuration not stated)	6.68 µM (active)	
CC(C)(Oc1nn(Cc2cccc(Cl)c2)c2ccccc12)C(=O)NCCN1CCOCC1	5.31 µM (active)	
CCOc1cc(C(=O)N2CCc3c([nH]c4ccccc34)C2c2ccccc2)cc(OCC)c1OCC (configuration not stated)	7.5 µM (active)	
O=C(CN(C(=O)c1cccc([N+](=O)[O-])c1)C1CCCCC1)Nc1ccc(Cl)c([N+](=O)[O-])c1	13.3 µM (active)	
Cc1c(O)c(CN(C)C)cc2c1oc(=O)c1ccccc12	4.22 µM (active)	
Fc1ccc(N2CCN(Cc3cccn3-c3nnc(N4CCN(C5CCCCC5)CC4)s3)CC2)cc1	11.9 µM (active)	

Structure (SMILES)	Potency	activity change, negative = inhibition
COc1ccc(-c2c(C)nn3c(N)c(C#N)cnc23)cc1OC	1.68 µM (active)	
CC(=O)Nc1ccc(NC(=O)Cn2ccn3nc4c(c3c2=O)CCCCC4)cc1		38.6%
Cc1ccc(-c2nn(-c3ccccc3)cc2CSC(=N)N)cc1		-29.1%
CCOC(=O)c1c(CN(CC)CC)n(C)c2cc(Br)c(O)cc12	9.44 µM (active)	
Fc1ccc(F)c(Nc2c3c(nc4ccc(Cl)cc24)CCC3)c1		-26.2%
CCOC(=O)c1c(C)[nH]c(C)c1S(=O)(=O)N1CCCC(C(=O)N2CCN(c3cccc(C)c3C)CC2)C1 (configuration not stated)	1.33 µM (active)	
O=C(C1CCCC1)N1CCN(c2nnc3c(Cl)cccn23)CC1		-1.29%
CCN(CC)c1ccc(-n2nc3cc(C)c(NC(=O)c4ccccc4F)cc3n2)cc1		-28.1%
COCc1cc(=O)n(CC(=O)NCc2cccc(OC)c2)c(N2CCOCC2)n1		3.01%
Cc1ccc(C)c(CN2C(=O)c3ccccc3S(=O)(=O)c3ccc(C(=O)N4CCCCCC4)cc32)c1		-26.1%
CN1CC2(CCCN(CC3CC3)C2)c2cc(C(=O)NCCOc3ccccc3)ccc21 (configuration not stated)	17.2 µM (active)	
COc1ccccc1N1CCN(CCCNC(=O)c2cnn(-c3cccc(Cl)c3)c2C2CCN(C(=O)OC(C)(C)C)CC2)CC1	2.11 µM (active)	
COc1ccc(NC(C)C(=O)Nc2cc(C(F)(F)F)ccc2N2CCOCC2)c(OC)c1 (configuration not stated)	0.842 µM (active)	
COc1ccc(CN2CC(Oc3ccccc3C(=O)NCc3ccccc3)C2)c(OC)c1	10.6 µM (active)	
c1ccc(-c2noc(-c3ccn4c(CN5CCN(c6ccccn6)CC5)nnc4c3)n2)cc1		-6.11%
CC(=O)N1CCC(C2CCN(Cc3cc(Cl)ccc3F)C2)CC1 (configuration not stated)		-23.3%
NCC(=O)N1CCC(n2nccc2NC(=O)c2ccc3c(c2)OCO3)CC1		37.3%
Cn1c(-n2cccc2)c(-c2c(-c3ccc(F)cc3)[nH]c3c2c(=O)n(C)c(=O)n3C)c(=O)n(C)c1=O		45.5%
CN1CCN(c2ccc(Nc3ccnc4cc(Cl)ccc34)cc2)CC1	0.188 µM (active)	
COc1ccc(C(=O)OCCc2cc3ccccc3c(=O)o2)cc1		24.1%
Cc1ccc(-c2cc(C(F)(F)F)n3ncc(C(=O)N4CCCCC4c4cccnc4)c3n2)cc1 (configuration not stated)	1.88 µM (active)	
N#CC(=C1CCCC1)c1nc(-c2ccccc2O)cs1	9.44 µM (active)	
COc1cc(O)c(C(CCN2CCCCC2)c2cc(OC)c(OC)c(OC)c2)c(OC)c1 (configuration not stated)	2.66 µM (active)	

Structure (SMILES)	Potency	activity change, negative = inhibition
Cc1cc(=O)n(C(C)C(=O)NCc2ccccc2Cl)c2c1c(C)nn2-c1ccccc1 (configuration not stated)		27.8%
Cc1ccc(S(=O)(=O)NC(=O)Nc2ccc(N(C)C)cc2)cc1	1.33 µM (active)	
CN(C)C(=O)C1CN(C(=O)NC2CCCCC2)CC12CCOCC2 (configuration not stated)		13.2%
Cc1cc(Nc2ccc(Br)cc2)n2nc(C)nc2n1	7.5 µM (active)	
COc1ccc(-c2noc(CCCC(=O)O)n2)cc1		22.9%
CCC(=O)N1CCc2cc(Br)cc(S(=O)(=O)N3CCCC(C(=O)NC(C)(C)C)C3)c21 (configuration not stated)	3.35 µM (active)	
OC(CNCc1cccc(Br)c1)c1ccccc1 (configuration not stated)	5.96 µM (active)	
COc1cc(NC(=O)CSc2nc3nc(C)c(Cc4ccc(C)cc4)c(C)n3n2)cc(OC)c1		-10.1%
CC(C)c1ccc(CC(=O)N2CCCc3ncc(C(=O)Nc4cccnc4)cc32)cc1	0.863 µM (active)	
Oc1cc(Cc2ccccc2)cnc1CN1CCCCC1	0.944 µM (active)	
Cc1ccccc1Nc1nc(-c2cccnc2)cs1	9.44 µM (active)	
CC(C)(C(=O)N1CCN(Cc2ccccc2)CC(O)C1)c1ccccc1 (configuration not stated)		-5.37%
COc1cc(O)c(C(CCN2CCCCC2)c2ccc(N(C)C)cc2)c(OC)c1 (configuration not stated)	2.66 µM (active)	
COc1ccc(C2Sc3ccccc3NC3=C2C(=O)c2ccccc23)c(OC)c1OC (configuration not stated)	0.75 µM (active)	
O=C(NCc1cccs1)c1ccc(CN2C(=O)NC3(CCS(=O)(=O)CC3)C2=O)cc1		-5.88%
O[C@@H]1CC(CNCC2CCCC2)(COc2ccc(C(F)(F)F)cn2)C[C@@H]1O (some centres not stated)	5.31 µM (active)	
O=C(Nc1ccccc1)N[C@H]1[C@H](O)[C@@H](Oc2ccccc2)[C@@H]2OC[C@H]1O2		-7.12% [at 43.1 µM]
Cc1noc(C)c1S(=O)(=O)N1CCCN(Cc2ccncc2)C(c2ccccc2)CC(=O)NCC1 (configuration not stated)	7.5 µM (active)	
COCCc1noc([C@@H]2CN(Cc3ccc(C)o3)C[C@H]2CO)n1		0%
CNC(=O)CCn1ncc2cc(OCc3ccccc3-c3ccccc3OC)ccc21	15.3 µM (active)	
CN1CCNc2nc(COc3ccc(Oc4ccccc4)cc3)n(Cc3ccccc3)c2C1=O		-10.4%
COc1ccccc1C1c2[nH]c3ccccc3c2C[C@H]2C(=O)N(C3CCN(Cc4ccccc4)CC3)CC(=O)N12 (some centres not stated)	2.11 µM (active)	
O=C(Nc1ccc2c(N3CCCC3)ncnc2c1)c1ccc(Br)cc1	4.73 µM (active)	
